# Data reported in article PMC11062922 (Nature Chemical Biology, 2023).
# Like-named read-outs stand apart in the source and are kept apart here.
# Key:
# Design in all cases: species or system human, MV4-11 + K-562 + COLO205 + SK-N-BE2 + OVCAR-8
# [1] = system: AKT2; conditions: read-out: apparent Kd, n = 1
# [2] = system: IKBKE; conditions: read-out: apparent Kd, n = 1
# [3] = system: MAP2K1; conditions: read-out: apparent Kd, n = 1
# [4] = system: MAP2K2; conditions: read-out: apparent Kd, n = 1
# [5] = system: MAP4K3; conditions: read-out: apparent Kd, compound concentrations: 100 nM and 1000 nM (sheet 'Samples'), n = 1
# [6] = system: PIK3C2A; conditions: read-out: apparent Kd, n = 1
# [7] = system: PIK3C3; conditions: read-out: apparent Kd, n = 1
# [8] = system: PIM2; conditions: read-out: apparent Kd, n = 1
# [9] = system: STK11; conditions: read-out: apparent Kd, n = 1
# [10] = system: TEC; conditions: read-out: apparent Kd; compound concentrations: 100 nM and 1000 nM (sheet 'Samples'), CATDS: 1.49433127144414E-2; n = 1
# [11] = system: TP53RK; conditions: read-out: apparent Kd, n = 1
# [12] = system: AKT3; conditions: read-out: apparent Kd, n = 1
# [13] = system: CDK10; conditions: read-out: apparent Kd, n = 1
# [14] = system: MAP4K2; conditions: read-out: apparent Kd, n = 1
# [15] = system: MAP4K5; conditions: read-out: apparent Kd, n = 1
# [16] = system: RPS6KA1; conditions: read-out: apparent Kd, compound concentrations: 100 nM and 1000 nM (sheet 'Samples'), n = 1
# [17] = system: SLK; conditions: read-out: apparent Kd, compound concentrations: 100 nM and 1000 nM (sheet 'Samples'), n = 1
# [18] = system: NEK9; conditions: read-out: apparent Kd, n = 1
# [19] = system: TGFBR1; conditions: read-out: apparent Kd, n = 1
# [20] = compound concentrations:100 nM and 1000 nM (sheet 'Samples')
structure (smiles),measurement,setting,value
CCn1c(-c2cccnc2O)nc2cnccc21 [SB-736715],potency estimated from few doses,"[1]; compound concentrations: 100 nM and 1000 nM (sheet 'Samples'), CATDS: 1.4638911444233901E-2",1360 nM
same,potency estimated from few doses,"[2]; compound concentrations: 100 nM and 1000 nM (sheet 'Samples'), CATDS: 1.31503893194051E-2",1730 nM
same,potency estimated from few doses,"[3]; compound concentrations: 100 nM and 1000 nM (sheet 'Samples'), CATDS: 1.2472945477492101E-2",1980 nM
same,potency estimated from few doses,"[4]; compound concentrations: 100 nM and 1000 nM (sheet 'Samples'), CATDS: 1.1967755653937401E-2",2210 nM
same,potency estimated from few doses,[5]; CATDS: 1.18582584558427E-2,2260 nM
same,potency estimated from few doses,"[6]; compound concentrations: 100 nM and 1000 nM (sheet 'Samples'), CATDS: 1.67467583314573E-2",1040 nM
same,potency estimated from few doses,"[7]; compound concentrations: 100 nM and 1000 nM (sheet 'Samples'), CATDS: 1.55952310039979E-2",1190 nM
same,potency estimated from few doses,"[8]; compound concentrations: 100 nM and 1000 nM (sheet 'Samples'), CATDS: 1.60081703977401E-2",1130 nM
same,potency estimated from few doses,"[9]; compound concentrations: 100 nM and 1000 nM (sheet 'Samples'), CATDS: 1.3793469415990099E-2",1550 nM
same,potency estimated from few doses,[10],1300 nM
same,potency estimated from few doses,"[11]; compound concentrations: 100 nM and 1000 nM (sheet 'Samples'), CATDS: 1.2573959142924701E-2",1940 nM
NC(=O)c1cc(-c2ccccc2)cc2c(C3CCNCC3)c[nH]c12 [GSK301362A],potency estimated from few doses,[8]; [20],1500 nM
CCCc1cc(N2CCCN(C)CC2)nc2sc3c(N)ncnc3c12 [BI00604564],potency estimated from few doses,"[12]; compound concentrations: 100 nM and 1000 nM (sheet 'Samples'), CATDS: 0.13900414431421401",1920 nM
CNCc1ccc(-c2cc(-c3nc(-c4ccc(S(=O)(=O)C(C)C)cc4)cnc3N)on2)cc1 [VE-822],potency estimated from few doses,[12]; [20],1760 nM
same,potency estimated from few doses,[3]; [20],2120 nM
same,potency estimated from few doses,[4]; [20],1700 nM
same,potency estimated from few doses,[7]; [20],500 nM
O=C1N=C(NCc2cccs2)O/C1=C\c1ccc2ncccc2c1 [RO4624208-000],potency estimated from few doses,"[11]; compound concentrations: 100 nM and 1000 nM (sheet 'Samples'), CATDS: 4.7970425138991198E-2",1610 nM
O=C(O)C(F)(F)F.O=c1[nH]ccc2nc(N[C@@H]3CCNC3)nc(Nc3ccc4c(c3)S(=O)(=O)CC4)c12 [GSK2181306A],potency estimated from few doses,"[13]; compound concentrations: 100 nM and 1000 nM (sheet 'Samples'), CATDS: 1.0545767640912401E-2",729 nM
same,potency estimated from few doses,"[3]; compound concentrations: 100 nM and 1000 nM (sheet 'Samples'), CATDS: 9.6647970877986305E-3",947 nM
same,potency estimated from few doses,"[4]; compound concentrations: 100 nM and 1000 nM (sheet 'Samples'), CATDS: 8.3394959268462601E-3",1620 nM
same,potency estimated from few doses,"[14]; compound concentrations: 100 nM and 1000 nM (sheet 'Samples'), CATDS: 2.4699396499264999E-2",121 nM
same,potency estimated from few doses,[5]; CATDS: 1.12434649854769E-2,612 nM
same,potency estimated from few doses,"[15]; compound concentrations: 100 nM and 1000 nM (sheet 'Samples'), CATDS: 1.5726732073661799E-2",283 nM
same,potency estimated from few doses,"[8]; compound concentrations: 100 nM and 1000 nM (sheet 'Samples'), CATDS: 8.9086191917804505E-3",1250 nM
same,potency estimated from few doses,[16]; CATDS: 8.5840482500919892E-3,1440 nM
same,potency estimated from few doses,[17]; CATDS: 1.8680668627662898E-2,201 nM
same,potency estimated from few doses,"[9]; compound concentrations: 100 nM and 1000 nM (sheet 'Samples'), CATDS: 1.6673452289140401E-2",251 nM
COC(=O)c1cccc(NC(=O)NC2CCN(c3ccnc(Nc4cc(OC)c(OC)c(OC)c4)n3)C2)c1 (centres unmarked) [GSK1379767A],potency estimated from few doses,"[3]; compound concentrations: 100 nM and 1000 nM (sheet 'Samples'), CATDS: 9.4958067467462701E-2",2010 nM
same,potency estimated from few doses,"[4]; compound concentrations: 100 nM and 1000 nM (sheet 'Samples'), CATDS: 9.7469990790668801E-2",1880 nM
same,potency estimated from few doses,"[6]; compound concentrations: 100 nM and 1000 nM (sheet 'Samples'), CATDS: 9.3691802712770805E-2",2080 nM
c1ccc(-c2n[nH]cc2Nc2ccnc3ccccc23)nc1 [GW694077X],potency estimated from few doses,"[1]; compound concentrations: 100 nM and 1000 nM (sheet 'Samples'), CATDS: 2.2309238886047199E-2",2350 nM
same,potency estimated from few doses,"[6]; compound concentrations: 100 nM and 1000 nM (sheet 'Samples'), CATDS: 2.3388870990997498E-2",1900 nM
COc1cc[nH]c1/C=C1\C(=O)Nc2ccc(F)c(C#CC3(O)CCNCC3)c21.Cl [RO0282986-001],potency estimated from few doses,"[3]; compound concentrations: 100 nM and 1000 nM (sheet 'Samples'), CATDS: 1.0458763538178499E-2",1120 nM
same,potency estimated from few doses,"[4]; compound concentrations: 100 nM and 1000 nM (sheet 'Samples'), CATDS: 1.07586832750675E-2",1010 nM
same,potency estimated from few doses,[5]; CATDS: 9.73261825141249E-3,1470 nM
same,potency estimated from few doses,"[15]; compound concentrations: 100 nM and 1000 nM (sheet 'Samples'), CATDS: 8.9413368005166593E-3",2190 nM
same,potency estimated from few doses,[16]; CATDS: 9.1961356652332602E-3,1900 nM
same,potency estimated from few doses,"[9]; compound concentrations: 100 nM and 1000 nM (sheet 'Samples'), CATDS: 1.0901325293505499E-2",966 nM
c1cnn2ncc(-c3ccnc(Nc4ccc5c(c4)OCCO5)n3)c2c1 [GW806290X],potency estimated from few doses,"[1]; compound concentrations: 100 nM and 1000 nM (sheet 'Samples'), CATDS: 2.25042579106303E-2",1300 nM
same,potency estimated from few doses,"[12]; compound concentrations: 100 nM and 1000 nM (sheet 'Samples'), CATDS: 2.0651194958325798E-2",1770 nM
same,potency estimated from few doses,"[3]; compound concentrations: 100 nM and 1000 nM (sheet 'Samples'), CATDS: 2.0774102889224599E-2",1730 nM
same,potency estimated from few doses,"[4]; compound concentrations: 100 nM and 1000 nM (sheet 'Samples'), CATDS: 2.1479851181110499E-2",1530 nM
same,potency estimated from few doses,"[18]; compound concentrations: 100 nM and 1000 nM (sheet 'Samples'), CATDS: 2.42273764121115E-2",1030 nM
CS(=O)(=O)Nc1ccc(-c2ccnc3[nH]ccc23)cc1 [GSK993273A],potency estimated from few doses,[3]; [20],1720 nM
CNc1cc(-c2ccc3c(N)n[nH]c3c2)nc(N)n1 [GSK2224810A],potency estimated from few doses,[1]; [20],1880 nM
same,potency estimated from few doses,[19]; [20],1160 nM
CC(C)Oc1ccc2c(-c3ccnc(Nc4ccc(N5CCN(C)CC5)cc4)n3)cnn2n1 [GW696155X],potency estimated from few doses,[2]; [20],343 nM
same,potency estimated from few doses,[18]; [20],26 nM
CS(=O)(=O)CCn1c(=O)c(Oc2ccc(F)cc2F)cc2cnc(NC3CCOCC3)nc21 [RO5027956-000],potency estimated from few doses,[12]; [20],2170 nM
same,potency estimated from few doses,[8]; [20],1660 nM
COc1ccc(-c2cc3c(N)ncnc3o2)cc1 [GW642138X],potency estimated from few doses,"[4]; compound concentrations: 100 nM and 1000 nM (sheet 'Samples'), CATDS: 0.100903208593323",1800 nM
NS(=O)(=O)c1ccc(NC=C2C(=O)Nc3ccc4ncsc4c32)cc1 [GW589933X],potency estimated from few doses,[5]; CATDS: 1.6349767602700901E-2,2070 nM
Cc1occc1-c1nc(N)c(OC[C@@H](N)Cc2c[nH]c3ccccc23)cc1-c1cc2c(C)n[nH]c2cn1 [GSK1660450B],potency estimated from few doses,[15]; [20],50.5 nM
Nc1nc(-c2ccc3c(N)n[nH]c3c2)cc(N2CCCC(NC(=O)c3ccccc3)C2)n1 (centres unmarked) [GSK2286775B],potency estimated from few doses,[1]; [20],1370 nM
same,potency estimated from few doses,[2]; [20],298 nM
same,potency estimated from few doses,[3]; [20],1830 nM
same,potency estimated from few doses,[4]; [20],1560 nM
same,potency estimated from few doses,[6]; [20],1910 nM
same,potency estimated from few doses,[11]; [20],2230 nM
CC(C)N1CC(=O)N(C)c2cnc(Nc3cccc(S(=O)(=O)CCN4CCOCC4)c3)nc21 [BI00009348],potency estimated from few doses,[17]; CATDS: 4.9346970439547798E-2,1920 nM
Cc1cc(NC(=O)c2cccc(NC(=O)/C=C/CN(C)C)c2)ccc1Nc1nccc(-c2cccnc2)n1 [JNK-IN-7],potency estimated from few doses,[13]; [20],844 nM
same,potency estimated from few doses,[18]; [20],1380 nM
same,potency estimated from few doses,[7]; [20],1570 nM
COc1cc[nH]c1/C=C1\C(=O)Nc2ccc(F)c(C#C[C@@H](O)[C@@H](N)[C@@H](C)O)c21 [RO0283120-000],potency estimated from few doses,[14]; [20],1070 nM
same,potency estimated from few doses,[9]; [20],1010 nM
CCn1c(-c2nonc2N)nc2cncc(C(=O)N3CC[C@H](N)C3)c21.Cl [SB-772077-B],potency estimated from few doses,[8]; [20],122 nM
O=C(Nc1n[nH]c2nc(-c3ccccc3O)ccc12)C1CC1 [SB-711880],potency estimated from few doses,[14]; [20],1460 nM
same,potency estimated from few doses,[15]; [20],1760 nM
Nc1nccc(-c2ccc3c(N)n[nH]c3c2)n1 [GSK1034945A],potency estimated from few doses,[11]; [20],1540 nM
CCC(CC)(CC)n1cnc2c(N)ncnc21 [SKF-97620],potency estimated from few doses,"[6]; compound concentrations: 100 nM and 1000 nM (sheet 'Samples'), CATDS: 2.66380598887557E-2",1430 nM
same,potency estimated from few doses,"[7]; compound concentrations: 100 nM and 1000 nM (sheet 'Samples'), CATDS: 3.20593447179814E-2",852 nM
COc1ccc(Nc2nccc(NCCNC(=O)Nc3cc(C)ccc3C)n2)cc1 [GSK1379899A],potency estimated from few doses,"[1]; compound concentrations: 100 nM and 1000 nM (sheet 'Samples'), CATDS: 3.9720416292935899E-2",2190 nM
CN[C@H](C#Cc1c(F)ccc2c1/C(=C/c1[nH]ccc1OC)C(=O)N2)CO.Cl [RO0283049-001],potency estimated from few doses,"[9]; compound concentrations: 100 nM and 1000 nM (sheet 'Samples'), CATDS: 2.2375085806392098E-2",1190 nM
Cl.Nc1nc(-c2ccc3c(c2)C(=Cc2cc(Br)c(O)c(Br)c2)C(=O)N3)cs1 [GW407323A],potency estimated from few doses,"[11]; compound concentrations: 100 nM and 1000 nM (sheet 'Samples'), CATDS: 2.8034660612356401E-2",1950 nM
Cl.Cn1c(=O)c(Cc2ccccc2F)cc2cnc(NC3CCOCC3)nc21 [RO3305377-001],potency estimated from few doses,"[12]; compound concentrations: 100 nM and 1000 nM (sheet 'Samples'), CATDS: 1.8504555943704901E-2",1380 nM
Cl.Oc1cccc(Nc2ccnc3cc(-c4ccncc4)ccc23)c1 [GW494601A],potency estimated from few doses,"[19]; compound concentrations: 100 nM and 1000 nM (sheet 'Samples'), CATDS: 2.26052406331183E-2",762 nM
